HPGD inh: blocks human HPGD enzyme activity | P15428 | purified HPGD, NADH fluorescence kinetic, PGE2 substrate | Potency, µM, inactives show at the highest dose activity change, negative = inhibition, usual class: inhibitors | actives 4.3% (n = 150,000); active = well fitted inhibition curve with a large enough effect, not every such curve was filed as active; inconclusive = small, poorly fitted or top-dose-only effect, or another doubt; inactive = no such curve, though single readings can be large or run the other way; also: potency is read from the fitted curve at half-maximal effect; % is scaled to controls: 0 for no effect and ±100 for the full control effect
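20 nM HPGD preincubated 15 min at room temperature with compound in 50 mM Tris-HCl pH 8, 0.01% Tween 20. Started with 1 mM NAD+ and 30 uM prostaglandin E2; NADH fluorescence (360/450 nm) read 5 times over 30-s intervals, last minus first.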
ALDH1A1 inh: blocks purified human ALDH1A1 activity | Purified ALDH1A1, NADH fluorescence, propionaldehyde substrate | Potency, µM (top dose mostly 75.3 µM), for inactives: at the top dose activity, negative = inhibition, most hits filed as inhibitors | actives 7.3% (n = 220,000); active = well fitted inhibition curve with a large enough effect, not every such curve was filed as active; inconclusive = small, poorly fitted or top-dose-only effect, or another doubt; inactive = no such curve, though single readings can be large or run the other way;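 also: potency is read from the fitted curve at half-maximal effect; plate controls were no enzyme wells and a reference inhibitor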
Target sequence (P00352 whole entry, looked up): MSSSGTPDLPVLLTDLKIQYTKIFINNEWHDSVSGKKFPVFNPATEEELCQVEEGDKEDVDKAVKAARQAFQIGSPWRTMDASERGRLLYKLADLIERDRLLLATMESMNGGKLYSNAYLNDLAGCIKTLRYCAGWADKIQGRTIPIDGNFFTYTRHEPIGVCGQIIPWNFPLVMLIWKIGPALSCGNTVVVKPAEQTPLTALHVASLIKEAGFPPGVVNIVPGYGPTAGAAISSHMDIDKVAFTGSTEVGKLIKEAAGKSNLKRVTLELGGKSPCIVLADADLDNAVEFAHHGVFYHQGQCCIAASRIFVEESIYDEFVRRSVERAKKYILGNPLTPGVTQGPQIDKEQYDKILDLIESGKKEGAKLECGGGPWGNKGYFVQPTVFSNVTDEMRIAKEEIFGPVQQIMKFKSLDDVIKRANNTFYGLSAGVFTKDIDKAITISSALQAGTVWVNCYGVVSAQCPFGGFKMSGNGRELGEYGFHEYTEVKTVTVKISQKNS
CBFb-RUNX1 inh: blocks binding between human CBF-beta and RUNX1 | 230,000 tested, under 10 active | Q01196+Q13951 | Potency, µM (titrated, usually from 59.8 µM), for the others: at the highest dose activity, negative = inhibition, most hits filed as inhibitors | AlphaScreen CBFb-His/RUNX1-biotin binding, biochemical | AID 1477; also: % of control where 0% means no effect
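AlphaScreen proximity signal reports loss of binding between His-tagged CBF-beta and biotin-labelled RUNX1, each at 30 nM. Proteins are pre-associated for 20 minutes, compounds added for 15 minutes, then beads for 90 minutes, all at ambient temperature.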
HttQ103 aggreg: inhibitors of mutant huntingtin aggregate formation in PC12 cells | actives 1.1% (n = 220,000) | AID 1688 | PC12 HttQ103-GFP aggregates, Acumen cytometry, 40 h | Potency, µM (titrated, usually from 46.1 µM), without a hit: at the highest dose activity change, negative = inhibition, usual class: inhibitors; also: potency is read from the fitted curve at half-maximal effect; % is scaled to controls: 0 for no effect and ±100 for the full control effect; nearly all actives have a fitted effect of over 60% in size
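Using laser scanning cytometry, GFP-positive aggregates were counted after lysis of PC12 cells induced with 100 nM tebufenozide to express HTT exon 1 Q103–GFP. Compounds were tested in titration.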
HTT ATP protect: protects HTT-Q103 PC12 cells, measured by ATP. PC12 HTT-Q103 induced, cytoprotection, ATP luminescence, 40 h. Potency, µM (doses to about 56.4 µM), for the others: cytoprotection (ATP increase), actives largely listed as activators. actives 0.14% (n = 230,000); also: potency is read from the fitted curve at half-maximal effect; % of control where 0% means no effect; nearly all actives have a fitted effect of over 45% in size
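ATP quantification (ATPlite) reports survival of PC12 cells in which tebufenozide, 100 nM final, switches on Htt exon 1 with 103 glutamines linked to GFP; compounds are titrated.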
PNC inhibitor: blocks assembly of the perinucleolar compartment. PC3M PTB-GFP, PNC prevalence imaging, 16 h; active compounds read low. activity change (PNC), negative = inhibition, % at 10 µM. actives 3.1% (n = 140,000);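 active = readout at or below -70, meaning at least 70% loss of cells showing the perinucleolar compartment, a nuclear body marking cancer cells; inconclusive = readout between -30 and a set limit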;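 also: plate controls were DMSO wells for no effect and camptothecin positive control wells for full effect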
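PC3M cells stably expressing PTB-GFP, 750–1000 cells/well, treated 16 h at 37 °C with compound (23 nl of library stock), in duplicate. After paraformaldehyde fixation and Hoechst stain, imaged at 20x; PNC prevalence scored by image analysis.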
An asterisk follows results filed as active; ? = inconclusive; / = no result given; [ ] = another dose, or the depositor's remark. Hits are enriched below; roughly 11% of the tested compounds scored in any of these assays. Unless noted, calls follow the shape of the dose curve; as a rule, active = well fitted curve in the direction sought with a large enough effect; inconclusive = small, poorly fitted or top-dose-only effect, or another doubt; inactive = no such curve, though single readings can be large; an effect the other way counts as inactive or inconclusive.

SMILES	HPGD inh	ALDH1A1 inh	CBFb-RUNX1 inh	HttQ103 aggreg	HTT ATP protect	PNC inhibitor
COc1ccc(NC(=O)Cn2cnc3c(oc4nc5c(cc43)COC(C)(C)C5)c2=O)cc1	/	?	0%	34%[9.22 µM]	25%[10 µM]	/
CC(C)CCSc1nc(N2CCOCC2)c2c(c1C#N)CC(C)(C)OC2	/	-14%	21%	6%	-2%[10 µM]	15
CCC/C=C(\CCC)C(NC(=O)c1ccco1)c1ccc(C(=O)OC)cc1 (configuration not stated)	-18%	-14%	15%	/	-7%	/
COc1ccc(OC)c(NC(=O)CSc2ncnc3c2cnn3-c2ccccc2Cl)c1	-21%	16µM*	-8%	3%	-8%[10 µM]	?
Cc1ccc(S(=O)(=O)Nc2cc(C(=O)NCCN(C)C)ccc2N2CCCCC2)cc1	-6%	16µM*	-9%	-9%	24%[10 µM]	56
Cc1ccc(-c2n[nH]c(=O)c3ccccc23)cc1S(=O)(=O)NCCN1CCOCC1	13µM*	2%	0%	-1%	-12%	-24
CC[C@H](CN(C)C)C(=O)c1ccco1	-7%	-3%[13.5 µM]	/	/	-4%[10 µM]	/
COC(=O)c1ccc(C(=O)Nc2ccc3nc(-c4cccnc4)[nH]c3c2)cc1	-9%	11%	?	-8%	-1%[10 µM]	-83*
C=CCN(C(C(=O)OC)C(C)C)S(=O)(=O)C=C (configuration not stated)	/	/	-12%	/	/	/
C[C@@](N)(C(=O)O)c1ccc(P(=O)(O)O)cc1	-6%	18%	1%[21.7 µM]	/	-6%	/
COC(=O)C1=C(C)N(CCc2c[nH]c3ccc(OC)cc23)C(=O)C1	/	18µM*	-4%	-2%	-10%	/
CO[C@H]1[C@H](O[C@H]2O[C@@H](C)[C@@H](O[C@@H]3C[C@](C)(O)[C@H](O)[C@H](C)O3)[C@@H](N(C)C)[C@@H]2O)[C@@H](CC=O)C[C@@H](C)[C@@H](O[C@H]2CC[C@H](N(C)C)[C@H](C)O2)/C=C\C=C/C[C@@H](C)OC(=O)C[C@H]1O	-3%	2%[20.9 µM]	21%[21.7 µM]	-3%[20.6 µM]	?	/
COc1ccc(C(C)=O)cc1COC(=O)c1c(C)noc1C	-21%	22µM*	6%	19%	-11%	-8
CCn1c(SCC(=O)N2CCN(c3ccccc3)CC2)nc2c(c1=O)SC(C)C2 (configuration not stated)	-29%	2.2µM*	-10%	3%	17%	-25
Cc1ccc(NC2=C(NC(=O)c3ccccc3)C(=O)c3ccccc3C2=O)cc1Cl	20µM*	20µM*	/	?	-7%[10 µM]	-22
Cc1nn(C(=O)c2ccc([N+](=O)[O-])cc2)c(C)c1Br	/	3%	0%	9%[9.22 µM]	27%[10 µM]	/
COC(=O)c1cc(NC(=O)c2cc(C)oc2C)cc(C(=O)OC)c1	-21%	25µM*	-6%	3%	-4%[10 µM]	-100*
O=C(Nc1ccc(N2CCOCC2)c(Cl)c1)c1ccc(F)cc1	-16%	9%	2%	-3%	31%[10 µM]	-21
CNC(=S)NCCCCc1cnc[nH]1	/	/	16%	/	/	/
O=C1OC(Cc2ccccn2)C(O)=C1C1=NCCCN1 (configuration not stated)	-4%	-2%	-3%	-8%	/	-83*
CNC(=O)/C(C#N)=C/c1cc(C)n(-c2ccc(N3CCOCC3)cc2)c1C	/	?	2%	9%[9.22 µM]	13%[10 µM]	/
COc1ccc(S(=O)(=O)N(C)c2ccc(C(=O)N3CCCC3)cc2)cc1	/	-14%	4%	11%[9.22 µM]	13%[10 µM]	/
CCc1nc(N2CCN(C(=O)c3ccco3)CC2)c2oc3ccccc3c2n1	-8%	-9%	-3%	-18%	-38%	-1
CCCCC1=CC2=C(OC(C)=O)C(=O)C(C)(OC(=O)c3ccc(Cl)nc3)C(=O)C2=CO1 (configuration not stated)	-7%	13%	3%	/	-27%	/
O=C(c1ccccc1)c1ccc(C(=O)O)c(C(=O)O)c1	/	/	/	/	-7%	/
SMILES	HPGD inh	ALDH1A1 inh	CBFb-RUNX1 inh	HttQ103 aggreg	HTT ATP protect	PNC inhibitor
COC(=O)[C@@H](c1ccccc1Cl)N1CCc2sccc2C1	/	-1%	?	/	-21%	/
Cc1ccc(C(=O)NNC(=S)Nc2cccc(Cl)c2Cl)cc1[N+](=O)[O-]	11µM*	2.8µM*	?	19%	-10%	28
O=C(Nc1ccc(Cl)cc1)Nc1ccccc1Sc1ncc([N+](=O)[O-])s1	/	/	-26%	34%[9.22 µM]	14%[10 µM]	/
COc1ccc(N=Cc2sc3ccccc3c2Cl)cc1	-10%	-4%	-16%	-3%	-10%	117
Cn1cnnc1Sc1ccc(C(=O)NCCC23CC4CC(CC(C4)C2)C3)cc1[N+](=O)[O-]	-5%	2.8µM*	-3%	-8%	-12%[1.9 µM]	-6
O=C1c2cccnc2C(Nc2ccc(F)c(Cl)c2)N1Cc1cccs1 (configuration not stated)	/	11µM*	5%	-10%	14%	/
O=C1C2C3C=CC(C3=C3CCCCC3)C2C(=O)N1Cc1ccccc1 (configuration not stated)	-23%	6.3µM*	5%	-11%	14%	-18
CCN1C(=O)[C@H]2[C@H]3[C@H](O)[C@H](O)C/C(=N/OC[C@@H](O)COCc4ccco4)[C@@H]3CC[C@@H]2C1=O	/	5%[13.5 µM]	2%[13.1 µM]	/	-9%[10 µM]	/
O=C(CN1CCCc2ccccc21)N/N=C/c1ccccc1	-8%	?	-17%	4%	-5%[10 µM]	?
CCOC(=O)c1cccc(NC(=O)CSc2nnnn2C)c1	0%	11%	-3%	13%	0%	?
CCOC(=O)c1sc2nc(CC(=O)OC)nc(NCCN3CCOCC3)c2c1C	-18%	?	13%	12%	-14%[10 µM]	?
Cn1c(N)c(C(=O)NCc2ccccc2)sc1=S	?	20µM*	-2%	20%	-1%	-6
Cn1nc(C(=O)NC2CCCCCC2)ccc1=O	-11%	?	10%	1%	-16%	20
CN(C)c1ncc2nc(-c3cccs3)c(=O)n(C)c2n1	/	7%	/	/	-4%	/
COc1ccc(Oc2c(C=O)c3ccccc3n2C)cc1	32µM*	-7%	6%	?	-31%	100
N#C/C(=N\Nc1cccc(Cl)c1)C(=O)c1ccccc1	-17%	2%	-23%	3.5µM*	-66%	?
Cc1ccc(C)n1-c1ccc(N2CCOCC2)c([N+](=O)[O-])c1	/	/	21%	19%[9.22 µM]	-7%[10 µM]	/

Screening results from PubChem BioAssay.
